# How the values were obtained:
# [1] = system: TYK2(JH1domain-catalytic)
# 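Note: kd values determined as follow-up on hits from a single-replicate KINOMEscan panel screen.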
structure (smiles),measurement,setting,value
N#Cc1ccc(-c2cc(-c3c[nH]nc3-c3ccccn3)ccn2)cc1 [GW693028],Kd,TGFBR2,0.58 µM
c1ccc(-c2cc(-c3c[nH]nc3-c3ccccn3)ccn2)cc1 [GW576604],Kd,TNNI3K,> 10 µM
CCn1cnc2c(N)ncnc21 [GW345098],Kd,TRPM6,0.24 µM
O=C(NCCNc1ccnc(Nc2ccc(F)cc2)n1)c1cc2ccccc2s1 [GSK1379874],Kd,TXK,> 10 µM
CN(C1=C(c2ccccc2)C(=O)NC1=O)c1ccccc1 [SB-334860],Kd,TXK,> 10 µM
Cc1ccc(NC(=O)c2ccnc(N3CCN(C)CC3)c2)cc1-c1ccc(C(=O)NCC2CC2)cc1 [GW775604],Kd,[1],> 10 µM
same,Kd,ULK2,> 10 µM
NS(=O)(=O)c1cccc(-c2ccc3nccc(-c4cccc(S(N)(=O)=O)c4)c3c2)c1 [GW867253],Kd,ULK2,> 10 µM
O=C1NC(=O)C(N2CCc3ccccc32)=C1c1cccc(Cl)c1 [SB-408010],Kd,WNK4,> 10 µM

# — PMC5540273 (PLoS ONE, 2017)
